Source: PubChem BioAssay
Hits are enriched below; roughly 2.5% of the tested compounds scored in any of these assays.
Jurkat NFkB inh: lowers PMA/ionomycin-induced NF-kB signal in Jurkat cells; PMA/ionomycin-induced NF-kB luciferase reporter, luminescence; inhibition, % at 4 µM; 0.53% of 330,000 active; in the data active = inhibition above about 50%
ANO1 activ: activators or potentiators of mouse TMEM16A chloride channel. B-score at 10 µM. AID 623877. 0.3% of 340,000 active. Q8BHY3. HEK293 TMEM16A/YFP-H148Q/I152L, iodide quench fluorescence; hits give low values;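 active = fluorescence-ratio B-score plate-corrected deviation score at least 3 library SD below zero, with starting fluorescence score within 5 deviations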;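 also: channel opened by trigger with iodide after compound preincubation; score built on the fluorescence ratio of max minus min over baseline; more negative score means more quench and so TMEM16A activation or potentiation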
Target sequence (Q8BHY3 whole entry, looked up): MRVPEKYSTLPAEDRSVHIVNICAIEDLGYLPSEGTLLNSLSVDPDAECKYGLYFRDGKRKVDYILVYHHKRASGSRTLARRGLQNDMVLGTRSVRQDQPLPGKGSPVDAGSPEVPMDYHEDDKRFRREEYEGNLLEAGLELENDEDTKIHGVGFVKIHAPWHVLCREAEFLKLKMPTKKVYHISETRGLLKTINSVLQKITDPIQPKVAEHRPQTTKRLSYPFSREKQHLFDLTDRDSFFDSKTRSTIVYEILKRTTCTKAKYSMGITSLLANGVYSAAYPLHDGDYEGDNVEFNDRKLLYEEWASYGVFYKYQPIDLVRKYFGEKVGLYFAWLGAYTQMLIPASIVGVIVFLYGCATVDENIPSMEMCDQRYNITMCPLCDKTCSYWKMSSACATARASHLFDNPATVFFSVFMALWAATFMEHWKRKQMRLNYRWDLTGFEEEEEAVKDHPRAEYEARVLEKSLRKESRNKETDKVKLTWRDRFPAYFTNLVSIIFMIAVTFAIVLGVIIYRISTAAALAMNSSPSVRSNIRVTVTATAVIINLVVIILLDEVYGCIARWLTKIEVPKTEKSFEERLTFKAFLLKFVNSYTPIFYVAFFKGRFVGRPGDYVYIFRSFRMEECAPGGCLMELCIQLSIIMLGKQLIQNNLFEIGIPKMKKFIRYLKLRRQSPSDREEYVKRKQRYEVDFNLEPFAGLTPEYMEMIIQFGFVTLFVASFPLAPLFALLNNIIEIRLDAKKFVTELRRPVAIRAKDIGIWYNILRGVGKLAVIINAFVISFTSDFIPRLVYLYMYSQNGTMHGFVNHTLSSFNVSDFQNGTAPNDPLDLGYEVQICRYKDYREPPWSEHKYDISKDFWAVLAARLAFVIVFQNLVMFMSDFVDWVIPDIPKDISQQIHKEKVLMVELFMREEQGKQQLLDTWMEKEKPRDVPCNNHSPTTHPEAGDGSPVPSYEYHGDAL
ANO1 block: inhibitors of mouse TMEM16A calcium-activated chloride channel; Q8BHY3; HEK293 TMEM16A/YFP iodide influx fluorescence, ionomycin; normalized B-score (activity score, 25-100; higher = stronger inhibition) at 10 µM; 1.2% of 310,000 active;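 active = ratio plate-corrected score three or more library SD toward inhibition, starting fluorescence score within five deviations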;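 also: score derived from kinetic fluorescence span divided by baseline fluorescence per well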
aSyn UTR inh: MLPCN primary screen, SNCA 5' untranslated region; alpha-synuclein 5'UTR reporter, inhibitor activity; inhibition, % (tested at 7.5 µM); 0.82% of 300,000 active; AID 1813; in the data active = inhibition above about 60%;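 also: H4 neuroglioblastoma cells stably carrying SNCA 5'UTR luciferase fusion; 0% = DMSO wells and 100% = positive control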
697 NFkB inh: inhibitors of the PMA/ionomycin-induced NF-kB reporter in 697 B cells; 0.33% of 330,000 active; inhibition, % at 4 µM; 697 B-cell NF-kB luciferase reporter, 16 h; in the data active = inhibition above about 35%
KLF5 inhibitor: kruppel-like factor 5 inhibition | DLD-1 KLF5 promoter-luciferase reporter, luminescence | inhibition, % at 5 µM | 0.23% of 290,000 active | AID 1700;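 active = inhibition above a per-plate limit of that plate's mean compound inhibition plus 3 SD, cut at about 60% in these data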;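 also: 0% = DMSO wells and 100% = LY294002 at 200 µM; higher means less KLF5 promoter-driven luciferase light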
* marks the source's active call; other numbers are inactive results; i = inactive; / = not tested or not shown.

SMILES | Jurkat NFkB inh | ANO1 activ | ANO1 block | aSyn UTR inh | 697 NFkB inh | KLF5 inhibitor
CCOC(=O)CSc1cc(CS(C)(=O)=O)nc(-c2ccccn2)n1 | -4.9 | -6.65* | i | 7.8 | -39.9 | -15.9
Cc1ccc(NC(=O)C2CCN(S(=O)(=O)c3ccc4c(c3)CC(C)N4C(=O)C3CCC3)CC2)nc1 (stereo unspecified) | 25.2 | i | i | 38.5 | -17.1 | -11.0
N/C(=N\OC(=O)c1ccc(Cl)cc1Cl)c1ccncc1 | -97.5 | i | i | -112.0 | -118.2 | -108.6
CN(Cc1ccccc1)C(=O)CSc1nc2c(c(C(F)(F)F)n1)CCc1ccccc1-2 | -9.0 | i | 25* | 9.9 | -10.4 | -43.9
COc1ccccc1NS(=O)(=O)c1cccc(C(=O)N/N=C/c2ccc([N+](=O)[O-])o2)c1 | -6.6 | i | / | / | 6.6 | /
O=C(c1ccc2ccccc2c1)C1CCCN(C(=O)c2cccnc2)C1 (stereo unspecified) | -5.3 | i | i | 2.9 | -26.8 | -5.5
CC(C)Nc1ccc(C(CC(N)=O)NC(=O)c2ccccc2)cc1[N+](=O)[O-] (stereo unspecified) | 4.4 | i | i | 29.5 | -0.9 | -20.1
CN(/N=C/c1cc(Cl)cc(Cl)c1O)C(=S)NC(C)(C)C | 9.3 | i | 100* | -4.4 | -2.6 | -21.4
COC(=O)CCc1c(C)c(C(=O)c2cc(OC)c(OC)c(OC)c2)c2ccccn12 | 7.5 | i | i | -22.8 | 9.1 | -17.1
COc1ccc(NC(=S)NC(NC(=O)c2cccc3ccccc23)C(Cl)(Cl)Cl)c([N+](=O)[O-])c1 (stereo unspecified) | 18.8 | -7.41* | i | -1.3 | 14.6 | -34.6
CCOc1ccc(NC(=O)CN(C)C(=O)CC(NC(=O)c2ccccc2)c2ccccc2)cc1OCC (stereo unspecified) | 7.5 | -4.95* | i | 4.5 | 0.7 | /
COc1ccc(NC(=O)CSc2nnc(CN3CCOCC3)n2C)cc1Cl | -7.0 | i | i | 7.4 | -2.6 | -17.9
O=C(Cc1cn(Cc2cccc(Cl)c2)c2ccccc12)N1CCCCCC1 | -4.1 | i | 25* | 7.6 | 0.1 | -4.8
CC(/C=C1\SC(=O)N(CCCC(=O)O)C1=O)=C\c1ccccc1 | / | i | i | 102.5* | / | 58.6
CCN1CCN(c2ccc(NC(=O)c3ccc([N+](=O)[O-])o3)cc2Cl)CC1 | / | i | / | 126.2* | / | 1.5
C=CCNc1nc2ccccc2nc1NS(=O)(=O)c1ccc(Br)cc1 | 1.4 | / | 25* | -3.0 | -3.7 | -3.5
CN(Cc1ccc(F)cc1)C(=O)c1cccc(S(=O)(=O)N2CCN(c3ccccc3)CC2)c1 | 12.5 | i | i | 4.4 | 21.9 | /
CCOC(=O)c1c(NC(=O)CSc2nc3ccccc3s2)sc(C(C)=O)c1C | 25.3 | i | 25* | -5.1 | -25.2 | -6.3
CCCn1c(SCC(=O)NCc2ccc3c(c2)OCO3)n[nH]c1=O | -21.5 | i | / | / | 3.6 | /
CC(=O)c1sc(NC(=O)C=C(C)C)nc1C | -11.3 | i | i | -55.9 | 6.3 | -50.1
CC1CCCN(S(=O)(=O)c2ccc(CN3C(=O)c4cccnc4C3=O)cc2)C1 (stereo unspecified) | 9.7 | i | i | -3.8 | 9.0 | 3.3
O=C(NN(Cc1ccccc1)Cc1ccccc1)c1ccccc1 | / | i | / | / | / | /
C#CC[N+](C)(C)CCCCCCCCCC | 29.8 | i | i | 75.3* | -7.5 | 28.2
CC1(c2ccc(Cl)cc2Cl)NC(=O)N(CC(=O)Nc2ccc3[nH]c(=O)[nH]c3c2)C1=O (stereo unspecified) | -2.0 | i | i | 6.3 | 14.6 | /
Cc1ccc(NC(=O)c2cc(C)n(-c3ccccc3)c2C)cc1 | 29.5 | i | i | 105.6* | -212.0 | 49.7
SMILES | Jurkat NFkB inh | ANO1 activ | ANO1 block | aSyn UTR inh | 697 NFkB inh | KLF5 inhibitor
CCN1CCN(C(=S)c2ccc(-c3ccccc3)cc2)CC1 | 11.8 | i | i | 65.8* | 19.7 | -15.3
COc1ccc(-n2cc(C(=O)c3cc(Cl)ccc3O)cc(C#N)c2=O)cc1 | -5.5 | i | i | 32.2 | 5.3 | 23.2
COc1ccc(Nc2nc(-c3c(C)nc4ncccn34)cs2)cc1 | / | i | / | / | / | 84.3*
CC1CCCCC12NC(=O)N(CC(=O)Nc1cccc(S(=O)(=O)N3CCCCC3)c1)C2=O (stereo unspecified) | 0.7 | i | / | / | -13.5 | /
CN(C)c1ccc(/C=C2\C(=N)N3N=C(CC(=O)N4CCCCC4)SC3=NC2=O)cc1 | 11.9 | -5.52* | i | -19.7 | -21.2 | -43.5
O=c1oc(-c2cccs2)nc2sc3c(c12)CCCC3 | 3.9 | i | i | -39.6 | -32.3 | -6.7
FC(F)(F)c1cc(Oc2ccccc2Cl)nc(-c2ccccn2)n1 | 3.4 | i | i | 64.2* | -12.4 | 2.5
Cc1c(O)cc2c(c1O)C(=O)CC(c1ccccc1)O2 (stereo unspecified) | -20.7 | -6.48* | 100* | -24.8 | -10.5 | /
COC(=O)c1sc(N2C(=O)C(O)=C(C(=O)c3ccc(C)o3)C2c2cc(OC)ccc2OC)nc1C (stereo unspecified) | 10.9 | i | i | -0.2 | -4.4 | -17.9
O=C(c1cccs1)c1no[n+]([O-])c1C(=O)c1cccs1 | 5.0 | i | i | 63.1* | 11.5 | -7.3
Cc1ccc(NC(=O)C2CCN(S(=O)(=O)c3ccc(N4CCCC4=O)cc3)CC2)cc1Cl | 23.9 | i | i | -13.1 | 6.3 | -42.4
O=C(COC(=O)CCN=C1NS(=O)(=O)c2ccccc21)NC1CCCCCCC1 | -13.5 | i | i | -1.2 | 3.5 | -44.0
CCOc1cc(/C=C2/C(=O)ON=C2C)ccc1O | -11.6 | i | i | 5.9 | 16.5 | -31.8
CC(C(=O)N1CCc2ccccc21)N1CCN(S(=O)(=O)c2ccc3c(c2)OCCCO3)CC1 (stereo unspecified) | / | i | / | / | / | /
CCCCCCCCCCOC(=O)Cn1c(COc2ccccc2C)[n+](C)c2ccccc21 | 44.5 | -4.67* | 100* | 25.0 | 30.1 | -40.2
CCCOc1ccc(-c2nnc(-c3ccco3)o2)cc1 | -73.1 | i | i | 64.7* | -223.3 | -68.7
CCN(CC)CCCCCOc1ccccc1OC | 7.7 | i | 25* | 13.8 | 0.8 | -20.0
Cc1ccc([C@@H]2CC=C(C(=O)O)[C@H](c3ccccc3F)N2S(=O)(=O)c2ccc(C)cc2)cc1 | -11.1 | -23.9* | i | / | 20.9 | /
COc1ccc(-c2cc3ccc(OCC(N)=O)cc3oc2=O)cc1OC | -21.7 | i | 25* | -65.1 | -31.2 | -27.6
Cc1c(C(=O)NCc2cccnc2)sc2nc(-c3ccc(F)cc3)cn12 | -7.9 | -21.9* | i | -144.2 | -42.1 | -54.6
Cc1ccc(NS(=O)(=O)c2cc([N+](=O)[O-])ccc2NNC(=S)Nc2cccc(Cl)c2)c(C)c1 | / | i | 100* | -6.6 | / | -5.7
O=C(Nc1ccccc1Cl)c1ccccc1Cl | -12.0 | i | i | 0.2 | -4.1 | 7.9
